In PubChem BioAssay AID540360 (National Center for Advancing Translational Sciences (NCATS), 2011):
Results filed as inconclusive are left out. Unmarked numbers belong to inactive results. The source made the active and inactive calls. The call rests on the fitted dose curve; in most records, active means well fitted inhibition curve with a large enough effect; inconclusive means small, poorly fitted or top-dose-only effect; inactive means no such curve, though single readings can be large or run the other way.

tested on: 6-phosphofructokinase (Trypanosoma brucei); test: Confirmatory Assay to Find Inhibitors of T. brucei phosphofructokinase: probe SAR; conditions: recombinant T. brucei PFK, ADP-Glo luminescence; series mostly up to 57.5 µM; activity change, negative = inhibition: at the top concentration
Text: NIH Molecular Libraries Probe Production Network [MLPCN] NIH Chemical Genomics Center [NCGC] Grant: 1 R03 MH092153-01 PI Name: Malcolm Walkinshaw, University of Edinburgh NCGC Assay Overview: Various species of the protozoan family Trypanosomatidae are responsible for a range of serious human diseases in tropical and subtropical areas of the world. […] Many of the disorders caused by trypanosomatids are fatal if left untreated, but most currently used drugs are inefficient and toxic. […] Oxidative metabolism involving the mitochondrial tricarboxylic acid cycle and oxidative phosphorylation are repressed in these parasites, and recent RNA interference (RNAi) experiments have shown that even partial depletion of certain individual glycolytic enzymes can lead to the death of cultured parasites. One such glycolytic enzyme, phosphofructokinase (PFK), catalyzes the formation of fructose-1,6-bisphosphate (F1,6BP) and ADP from fructose-6-phosphate (F6P) and ATP, and in many metabolic circumstances makes an important contribution to the control of flux through the glycolytic pathway. As a specific glycolytic target, PFK is particularly attractive as it catalyzes the first irreversible step in glycolysis, and structural and kinetic studies have shown very substantial and essential differences from corresponding host enzymes, allowing for the discovery of parasite-selective inhibitors. The goal of this screen is to find small-molecule inhibitors of T. brucei PFK using a biochemical assay that measures PFK activity as a function of ADP production. A luminescence-based assay for T. brucei PFK activity has been developed which uses luciferase to detect production of ADP. Traditional luciferase-based nucleotide detection reagents rely on ATP production as a direct substrate for the luciferase reaction; however, PFK catalyzes the transfer of a phosphate from ATP to F6P, resulting in the net depletion of ATP. To directly measure the ADP product of the PFK reaction, we used the ADP-Glo detection kit (Promega), which utilizes two separate reactions to 1) deplete all remaining uncatalyzed ATP and 2) convert all remaining ADP to ATP, which is then detected through a traditional luciferase-coupled reaction. Compounds were screened as a concentration-titration series that ranged from 57 uM to 0.3 nM.
NCGC Assay Protocol Summary: NCGC Assay Protocol Summary: Substrate buffer was dispensed into white, solid 1536-well plates at 3uL/well in 0.1M triethanolamine (TEA) buffer, pH 8.0, containing final concentrations of 5 mM MgCl2, 0.01% Tween20, 0.5 mM fructose-6-phosphate (F6P) and 0.1mM ATP. Then, 23 nL of compounds or DMSO were delivered to each well using a pin tool. One uL T. brucei PFK (0.1M TEA, 0.01% Tween20, 0.1% bovine serum albumin (BSA) and 1.25nM PFK, final concentrations) was then dispensed, and plates were incubated at room temperature for 45 min. The luminescent detection reagent, ADP-Glo (Promega), was then added in two steps: the first reagent, ADP-Glo (which converts remaining uncatalyzed ATP), was added at 2.5uL/well and incubated for ten minutes at room temperature, and the second component, Kinase Detection reagent (which converts ADP to ATP as a substrate for luciferase-based luminescence), was added immediately after at 5uL/well, followed by one final ten minute room temperature incubation. The plates were measured on a ViewLux plate reader for luminescent signal using a clear filter with a one second exposure. The %Activity was determined from the corrected luminescence values. As no specific T. brucei PFK inhibitors have been identified in the literature, 1x (1.25nM) and 0x PFK enzyme controls (untreated) were included to normalize %Activity of identified inhibitors; 0x enzyme values corresponded to 100%Activity (full inhibition), while 1x PFK enzyme values were used to normalize 0%Activity (no inhibition). Concentration-response curves were fitted to the signals arising from the resulting luminescence. […]

| Compound | Potency | activity change, negative = inhibition |
| --- | --- | --- |
| Cc1cc(NS(=O)(=O)c2ccc(NC(=O)Cc3ccc(Cl)cc3)cc2)no1 | 1.83 µM (active) | – |
| Cc1cc(NS(=O)(=O)c2ccc(NC(=O)Cc3ccc(Cl)c(C(F)(F)F)c3)cc2)no1 | 0.461 µM (active) | – |
| O=C(Cc1ccc(Cl)c(Cl)c1)Nc1ccc(S(=O)(=O)Nc2cccc(O)c2)cc1 | 1.46 µM (active) | – |
| Cc1cc(NS(=O)(=O)c2cccc(NC(=O)Cc3ccc(Cl)c(Cl)c3)c2)no1 | 16.3 µM (active) | – |
| O=C(Cc1ccc(Cl)c(Cl)c1)Nc1ccc(S(=O)(=O)Nc2ccn[nH]2)cc1 | 0.517 µM (active) | – |
| Cc1cc(NS(=O)(=O)c2ccc(NC(=O)Cc3ccc(C)c(F)c3)cc2)no1 | 5.8 µM (active) | – |
| Cc1cc(NS(=O)(=O)c2ccc(NC(=O)Cc3ccc(Cl)cc3Cl)cc2)no1 | 4.61 µM (active) | – |
| Cc1cc(NS(=O)(=O)c2ccc(NCCc3ccc(Cl)c(Cl)c3)cc2)no1 | 4.61 µM (active) | – |
| Cc1cc(NS(=O)(=O)c2ccc(NC(=O)Cc3ccc(Cl)c(Cl)c3)cc2)no1 | 0.41 µM (active) | – |
| Cc1cc(NS(=O)(=O)c2ccc(NC(=O)Cc3cccc(Cl)c3)cc2)no1 | 7.3 µM (active) | – |
| Cc1cc(NS(=O)(=O)c2ccc(C(=O)NCc3ccc(Cl)c(Cl)c3)cc2)no1 | 2.91 µM (active) | – |
| Cc1cc(NC(=O)c2csc(NC(=O)Cc3ccc(Cl)c(Cl)c3)n2)no1 | – | -33.7% |
| Cc1cc(NC(=O)c2ccc(NC(=O)Cc3ccc(Cl)c(Cl)c3)cc2)no1 | – | -9.38% |
| Cc1cc(NS(=O)(=O)Cc2ccc(NC(=O)Cc3ccc(Cl)c(Cl)c3)cc2)no1 | 2.59 µM (active) | – |
| Cc1cc(NS(=O)(=O)c2ccc(N(C)C(=O)Cc3ccc(Cl)c(Cl)c3)cc2)no1 | 1.63 µM (active) | – |
| COc1ccc(CC(=O)Nc2ccc(S(=O)(=O)Nc3cc(C)on3)cc2)cc1OC | – | 3.92% |
| CCOC(=O)c1cccc(NS(=O)(=O)c2ccc(NC(=O)Cc3ccc(Cl)c(Cl)c3)cc2)c1 | – | -12.9% |

| Compound | Potency | activity change, negative = inhibition |
| --- | --- | --- |
| Cc1cc(NS(=O)(=O)c2ccc(NC(=O)Cc3ccc(Cl)c(Cl)c3)cc2)n(C)n1 | 1.46 µM (active) | – |
| O=C(Cc1ccc(Cl)c(Cl)c1)Nc1ccc(S(=O)(=O)Nc2cncnc2)cc1 | 0.819 µM (active) | – |
| COc1ccc(CC(=O)Nc2ccc(S(=O)(=O)Nc3cc(C)on3)cc2)cc1C | – | -23.2% |
| CN(C)c1cccc(NS(=O)(=O)c2ccc(NC(=O)Cc3ccc(Cl)c(Cl)c3)cc2)c1 | 5.8 µM (active) | – |
| Cc1cc(NS(=O)(=O)c2ccc(NC(=O)Cc3ccc4ccccc4c3)cc2)no1 | 6.51 µM (active) | – |
| Cc1cc(N[S+](=O)([O-])c2ccc(NC(=O)Cc3ccc(Cl)nc3)cc2)no1 | 20.6 µM (active) | – |
| Cc1cc(N[S+](=O)([O-])c2ccc3cc(NC(=O)Cc4ccc(Cl)c(Cl)c4)ccc3c2)no1 | 5.8 µM (active) | – |
| Cc1cc(N(C)S(=O)(=O)c2ccc(NC(=O)Cc3ccc(Cl)c(Cl)c3)cc2)no1 | 2.91 µM (active) | – |
| O=C(Cc1ccc(Cl)c(Cl)c1)Nc1ccc(S(=O)(=O)Nc2ccc(C(=O)O)cc2)cc1 | 0.163 µM (active) | – |
| O=C(Cc1ccc(Cl)c(Cl)c1)Nc1ccc(S(=O)(=O)Nc2cccc(C(=O)O)c2)cc1 | 0.259 µM (active) | – |
| Cc1cc(NS(=O)(=O)c2ccc(NC(=O)Cc3ccc(Cl)c(Cl)c3)cc2)on1 | 0.206 µM (active) | – |
| Cc1cc(NS(=O)(=O)c2ccc(NC(=O)Cc3ccc(Cl)c(F)c3)cc2)no1 | 0.58 µM (active) | – |
| O=C(Cc1ccc(Cl)c(Cl)c1)Nc1ccc(S(=O)(=O)Nc2ccon2)cc1 | 0.366 µM (active) | – |
| Cc1cc(NS(=O)(=O)c2ccc(NC(=O)Cc3ccc(C)c(C)c3)cc2)no1 | 18.3 µM (active) | – |
| O=C(Cc1ccc(Cl)c(Cl)c1)Nc1ccc(S(=O)(=O)Nc2ccccc2)cc1 | 16.3 µM (active) | – |
| Cc1cc(NS(=O)(=O)c2ccc(NC(=O)CCc3ccc(Cl)c(Cl)c3)cc2)no1 | 5.17 µM (active) | – |
| O=C(Cc1ccc(Cl)c(Cl)c1)Nc1ccc(S(=O)(=O)O)cc1 | 0.651 µM (active) | – |
